Wnt act = Wnt/beta-catenin pathway activation. Wnt/beta-catenin reporter cell assay, activator, plate reader. AID 743398. 300,000 compounds, 1.2% hits. activation, % at 9.35 µM; in the data active means activation above about 30%, passing the limit was not always enough; inconclusive means no clear call, values can overlap the other calls
Ecoli rRNA inh = inhibits bacterial ribosomal RNA function over humanized ribosomes; E. coli WT GFP vs humanized-ribosome RFP mutants, fluorescence, 24 h; stronger effect = lower value; DMSO median 0, no signal -100; GFP signal change (wild-type ribosome), % (test concentration not listed); 350,000 compounds, 1.6% hits;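 active means significant combined selectivity score with lowered wild-type GFP, culture density cut under 30%, mutant RFP and density less affected; inactive means any of these conditions unmet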
MITF TRPM1 HTS = activators of MITF-driven TRPM1 promoter activity in SK-MEL-5 cells. 300,000 compounds, 0.75% hits. SK-MEL-5 TRPM1-promoter luciferase, 24 h; % of positive control, neutral wells = 0. AID 588334. activation, % at 12.5 µM;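 active means mean activation of at least 80% with every replicate also reaching 80%; inconclusive means mean reaches 80% but some replicate falls short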
MLL AF4-AF9 inh = blocks AF4 peptide binding to human AF9. P42568. AlphaScreen, biotin-AF4 peptide binding to FLAG-AF9. 350,000 compounds, 0.47% hits. inhibition, % at 10 µM;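 active means every replicate reaching a set inhibition limit, whatever the replicate mean, cut at about 25% in these data; inconclusive means mean inhibition reaches that limit but some replicates miss it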
Target sequence (P42568 whole entry, looked up): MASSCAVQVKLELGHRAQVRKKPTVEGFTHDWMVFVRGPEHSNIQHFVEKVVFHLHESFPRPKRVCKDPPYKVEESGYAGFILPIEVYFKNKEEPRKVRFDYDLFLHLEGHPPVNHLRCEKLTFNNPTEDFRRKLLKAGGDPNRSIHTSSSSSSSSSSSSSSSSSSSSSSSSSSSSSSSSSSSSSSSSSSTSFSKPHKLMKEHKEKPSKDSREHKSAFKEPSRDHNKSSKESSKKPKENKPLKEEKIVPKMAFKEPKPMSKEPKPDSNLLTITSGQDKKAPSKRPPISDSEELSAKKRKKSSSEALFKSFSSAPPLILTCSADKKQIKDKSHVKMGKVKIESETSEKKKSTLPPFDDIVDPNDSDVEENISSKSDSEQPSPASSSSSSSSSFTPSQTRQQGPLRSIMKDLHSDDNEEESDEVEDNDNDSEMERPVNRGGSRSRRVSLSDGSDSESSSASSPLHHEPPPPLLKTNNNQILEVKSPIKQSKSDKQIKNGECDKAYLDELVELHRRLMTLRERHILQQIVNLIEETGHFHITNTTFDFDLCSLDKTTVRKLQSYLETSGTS
esBAF inh = SWI/SNF esBAF complex inhibition; reporter increase, % at 12.5 µM; 350,000 compounds, 2% hits; mouse ES cells, Bmi1-luciferase knock-in reporter, 24 h; 100% = twice the neutral-well signal; AID 602393; in the data active means activation above about 40%; inconclusive means no clear call, values can overlap the other calls;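 further: a rise in the Bmi1 reporter signal indicates esBAF inhibition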
Ring1 derepress = esBAF inhibition confirmed by Ring1 de-repression; AID 743176; mouse ESC E14, Ring1 mRNA RT-qPCR fold change; 550 tested, under 10 active; shares compounds with esBAF inh; fold change at 33 µM;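 active means Ring1 gene expression raised more than 2-fold over untreated cells in both replicates at either tested dose; inconclusive means only one replicate above 2-fold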;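 further: Ring1 transcript normalised to actin housekeeping signal by TaqMan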
esBAF Fgf4 qPCR = esBAF inhibition confirmed by Fgf4 repression; shares compounds with esBAF inh; mouse ESC E14, Fgf4 mRNA qPCR fold change; stronger effect = lower value; Fgf4 expression fold change at 33 µM; 550 compounds, 4% hits; AID 743177;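 active means Fgf4 expression under 0.8 fold of control in both repeat measurements at one or both tested doses; inconclusive means under 0.8 fold in just a single repeat measurement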;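 further: Fgf4 transcript normalised to actin in duplex TaqMan qPCR; cells exposed to compound for 24 h before lysis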
Bmi1 derepress = esBAF inhibition confirmed by Bmi1 de-repression; shares compounds with esBAF inh; AID 743180; 550 tested, under 10 active; mouse ESE14 ES cells, Bmi1 mRNA qPCR fold; stronger effect = higher value; fold change at 33 µM;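 active means Bmi1 expression fold change above 6 at either tested concentration, seen in replicate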
A549 tox SP = cytotoxicity in A549 cells; shares compounds with esBAF inh; plate reader; cell viability change % (negative = cytotoxic), % at 25 µM, hits read low; 550 tested, under 10 active; AID 743188; call rule not given here
HepG2 tox SP = kills or reduces viability of HepG2 cells | HepG2 cytotoxicity, plate reader; stronger effect = lower value | activity change, negative = inhibition, % at 25 µM | shares compounds with esBAF inh | 550 compounds, 4% hits; in the data active means activity change below about -50%
HEK293 tox SP = kills or reduces viability of HEK293 cells; shares compounds with esBAF inh; activity change, negative = inhibition, % at 25 µM, hits read low; 550 compounds, 3% hits; AID 743190; HEK293 cytotoxicity, plate reader; in the data active means activity change below about -38%, passing the limit was not always enough
Of the large screens only hits and unclear results are named; the others gave an inactive call (follow-up assays come after a bar, where shown). The list is not random: actives were taken first. Their share in the collection is about 3.7%.

COc1ccc(CCNC(=O)/C(C#N)=C/c2ccc(OCC(=O)NCC3CCCO3)cc2)cc1OC (stereo not drawn)	none (no result: esBAF inh)
COc1ccc(C2CC(c3ccc4ccccc4c3OC(C)=O)=NN2C(C)=O)cc1 (stereo not drawn)	Wnt act 58 (no result: MITF TRPM1 HTS, esBAF inh)
O=C(c1cc2c(s1)-c1ccccc1OC2)N1CCCC1	Wnt act 55.4, esBAF inh 76.5 | Ring1 derepress inactive | esBAF Fgf4 qPCR inactive | Bmi1 derepress inactive | A549 tox SP inactive | HepG2 tox SP inactive | HEK293 tox SP inactive
CC/C(=N\NC(=O)c1cc(C2CC2)[nH]n1)c1ccccc1	esBAF inh 56.2 | Ring1 derepress inactive | esBAF Fgf4 qPCR inactive | Bmi1 derepress inactive | A549 tox SP inactive | HepG2 tox SP inactive | HEK293 tox SP inactive
C(=NOCc1ccccc1)c1cccnc1	esBAF inh 58 (no result: Ecoli rRNA inh) | Ring1 derepress inactive | esBAF Fgf4 qPCR inactive | Bmi1 derepress inactive | A549 tox SP inactive | HepG2 tox SP inactive | HEK293 tox SP inactive
CCS(=O)(=O)N1C[C@@H](C)[C@H](OC)CN(C)C(=O)c2cc(NS(=O)(=O)c3ccccc3C)ccc2OC[C@H]1C	none (no result: Wnt act, MITF TRPM1 HTS, esBAF inh)
COc1ccc(OCc2cc(C(=O)N(Cc3nccn3C)C(C)C)no2)c2ccccc12	esBAF inh 70 | Ring1 derepress inactive | esBAF Fgf4 qPCR inactive | Bmi1 derepress inactive | A549 tox SP inactive | HepG2 tox SP inactive | HEK293 tox SP inactive
CCCNC(=O)C(=O)NCc1ccccn1	none (no result: esBAF inh)
COc1ccc(Cl)c(-c2cc(C(=O)Nc3ccc(F)cc3)[nH]n2)c1	esBAF inh 68.8 (no result: MITF TRPM1 HTS) | Ring1 derepress inactive | esBAF Fgf4 qPCR inactive | Bmi1 derepress inactive | A549 tox SP inactive | HepG2 tox SP inactive | HEK293 tox SP inactive
C=CCn1c(CSc2nnc(-c3ccccc3)n2C)n[nH]c1=S	none
CCN(CC)S(=O)(=O)c1ccc2c(c1)nc(SCC(=O)NCC1CCCO1)n2CC (stereo not drawn)	none
O=C(Nn1cnnc1)c1cc2cc(Br)ccc2oc1=O	none (no result: Ecoli rRNA inh, MLL AF4-AF9 inh)
O=[N+]([O-])c1ccccc1NCc1c(O)ccc2ccccc12	Ecoli rRNA inh -22
O=[N+]([O-])c1cccnc1NCCc1c[nH]c2ccccc12	esBAF inh inconclusive
O=C(Nc1ccc(SC(F)F)cc1)C12CCC(CC1)C2	esBAF inh 56 | Ring1 derepress inactive | esBAF Fgf4 qPCR inconclusive | Bmi1 derepress inactive | A549 tox SP inactive | HepG2 tox SP inactive | HEK293 tox SP inactive
CCOc1ccc(-n2cc(-c3ccccc3)c3c(SC(C)C(=O)OC)ncnc32)cc1 (stereo not drawn)	none (no result: esBAF inh)
O=C(Nc1ccc(F)cc1F)c1ccc(S(=O)(=O)NCc2ccco2)cc1	none
Cc1ccc(Cl)cc1-c1cc(C(=O)Nc2ccc(F)cc2)[nH]n1	esBAF inh 63 (no result: MITF TRPM1 HTS) | Ring1 derepress inactive | esBAF Fgf4 qPCR inactive | Bmi1 derepress inactive | A549 tox SP inactive | HepG2 tox SP inactive | HEK293 tox SP inactive
COc1ccc(C(=O)N=c2sc3ccccc3n2C)cc1OC	Wnt act 43, esBAF inh 73 | Ring1 derepress inactive | esBAF Fgf4 qPCR inactive | Bmi1 derepress inactive | A549 tox SP inactive | HepG2 tox SP inactive | HEK293 tox SP inactive
O=C(Nc1cccc2ccccc12)c1cnccn1	esBAF inh 63.2 (no result: Wnt act, Ecoli rRNA inh, MLL AF4-AF9 inh) | Ring1 derepress inactive | esBAF Fgf4 qPCR inactive | Bmi1 derepress inactive | A549 tox SP inactive | HepG2 tox SP inactive | HEK293 tox SP inactive
Cc1ccc2c(CN(C)Cc3ccccc3)cc(=O)oc2c1	esBAF inh 88.3 (no result: MITF TRPM1 HTS) | Ring1 derepress inactive | esBAF Fgf4 qPCR inactive | Bmi1 derepress inactive | A549 tox SP inactive | HepG2 tox SP inactive | HEK293 tox SP inactive
CC1(C)C=Cc2cc(-c3coc4cc(O)cc(O)c4c3=O)cc(O)c2O1	esBAF inh 68 | Ring1 derepress inactive | esBAF Fgf4 qPCR inactive | Bmi1 derepress inactive | A549 tox SP inactive | HepG2 tox SP inactive | HEK293 tox SP inactive
COc1ccc(CN(C)C[C@@H]2Oc3ccc(NC(=O)Nc4c(C)noc4C)cc3CC(=O)N([C@@H](C)CO)C[C@@H]2C)cc1	none (no result: Wnt act, MITF TRPM1 HTS)
Cc1ccc2c3c([nH]c2c1C)-c1nonc1CC3	esBAF inh 54.6 (no result: Ecoli rRNA inh, MLL AF4-AF9 inh) | Ring1 derepress inactive | esBAF Fgf4 qPCR inconclusive | Bmi1 derepress inactive | A549 tox SP inactive | HepG2 tox SP inactive | HEK293 tox SP inactive

Screening results: PubChem BioAssay, Broad Institute
